Assay outcomes as filed in PubChem.
CYP2C19 inh – blockers of cytochrome P450 2C19 activity – biochemical, luminescence, ADME assay, primary screen; CYP2C19 Supersomes, luciferin-H EGE luminescence, 30 min; AID 778, 2007; P33261; inhibition, % at 5 µM; hit rate 21% among 96,000;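 active = CYP2C19 inhibition above a set limit at 5 µM in the primary screen, cut at about 50% in these data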
PostGolgi yeast – phenotypic screen on post-Golgi transport, primary screen; hit rate 0.9% among 98,000; inhibition, % at 10 µM; post-Golgi transport phenotypic cell assay; AID 739, 2007;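 also: yeast cells grown in 1536-well plates; yeast grown about 18 h at 30C before absorbance read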
CYP2C9 inhib – blockers of cytochrome P450 2C9 activity – biochemical, luminescence, ADME assay, primary screen; P11712; hit rate 20% among 96,000; CYP2C9 Supersomes, luciferin-H conversion; inhibition, % at 5 µM;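 active = blocking of liver enzyme CYP2C9 beyond about 50% at 5 µM, limit read from the data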
Target sequence (P11712 whole entry, looked up): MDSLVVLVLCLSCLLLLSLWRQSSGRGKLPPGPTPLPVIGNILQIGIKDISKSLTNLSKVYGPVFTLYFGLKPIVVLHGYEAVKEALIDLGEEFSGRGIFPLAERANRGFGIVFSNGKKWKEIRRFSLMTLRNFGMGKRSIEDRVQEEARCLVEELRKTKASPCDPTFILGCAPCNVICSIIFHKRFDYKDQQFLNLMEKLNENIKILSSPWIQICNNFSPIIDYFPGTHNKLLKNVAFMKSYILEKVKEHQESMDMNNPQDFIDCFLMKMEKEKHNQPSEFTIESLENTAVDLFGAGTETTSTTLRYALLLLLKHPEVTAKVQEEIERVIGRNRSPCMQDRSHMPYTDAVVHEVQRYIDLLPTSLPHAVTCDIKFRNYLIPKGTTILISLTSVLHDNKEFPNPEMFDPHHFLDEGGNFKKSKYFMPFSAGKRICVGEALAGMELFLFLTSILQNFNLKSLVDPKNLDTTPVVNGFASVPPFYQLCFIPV
CYP2C9 activ – human CYP2C9 activators, primary screen, biochemical, luminescence; recombinant CYP2C9, luciferin-H conversion; stronger effect = higher value; factor 1 = untreated enzyme, 0 = blocked; activation factor at 5 µM; hit rate 1.4% among 96,000; AID 1024, 2008;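 active = activation factor of 2 or more for CYP2C9 at a 5 µM dose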
CYP2C19 activ – human CYP2C19 activators, primary screen, biochemical, luminescence; activation factor at 5 µM; Cytochrome P450 2C19 (Homo sapiens), P33261; AID 1025, 2008; 96,000 tested, under 10 active; recombinant CYP2C19, luciferin-H EGE luminescence; stronger effect = higher value; 0 = fully inhibited enzyme, 1 = untreated enzyme;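 active = activation factor of at least 2 at 5 µM in the primary screen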
PostGolgi ctrl – growth inhibition of yeast control strain, primary screen, counter-screen for post-Golgi transport modulator project; AID 738, 2007; hit rate 5% among 98,000; inhibition, % at 10 µM; efflux-deficient yeast background strain, growth absorbance A615, 16 h
Hits are given with their value; . = inactive; / = no result given. Only some compounds are listed: those with a hit (about 32% of all), similar ones and a draw of the others. Rule as the data show it, unless noted: active = inhibition above about 30%; inactive = the rest.

SMILES	CYP2C19 inh	PostGolgi yeast	CYP2C9 inhib	CYP2C9 activ	CYP2C19 activ	PostGolgi ctrl
CC(C)(C)Nc1nc(NC(C)(C)C)nc(-n2ccnc2)n1	.	.	63	.	.	33
c1ccc(-n2cnc3cc(NCc4ccccn4)ccc32)cc1	85	.	74	.	.	.
Cc1cc([N+](=O)[O-])ccc1NC(=S)NC(=O)C(c1ccccc1)c1ccccc1	.	.	66.4	.	.	45.8
CCc1nc2ccc(F)cc2c(C(=O)NC2CCCCC2C)c1C (centres undefined)	.	.	77	.	.	.
Cc1ccc2nc(C3CCN(CC(=O)Nc4ccc5c(c4)OCCO5)CC3)[nH]c2c1	80.2	.	77.8	.	.	.
O=C(NCCc1csc(-c2ccccc2)n1)c1cccs1	.	.	73.9	.	.	.
Cc1ccc(N2CN=c3s/c(=C\c4ccccn4)c(=O)n3C2)cc1	.	.	.	.	.	.
COc1ccc(CNCCC(c2ccccc2)c2ccc3c(c2)OCO3)cc1 (centres undefined)	79	.	.	.	.	.
COCCCn1c(-c2ccccc2)nc2ccccc2c1=O	.	.	.	.	.	.
CCCOc1ccc(S(=O)(=O)NCc2ccc(OC)cc2)cc1	58	.	.	.	.	.
Cc1ccc(NC(=O)CSc2nnc(-c3ccc(S(=O)(=O)N4CCOCC4)cc3)n2C)cc1	.	.	.	.	.	.
Cc1ccccc1Nc1nnc(SCc2cc([N+](=O)[O-])cc3c2OCOC3)s1	99.5	.	62.0	.	.	.
Cc1cccc(NC(=O)CSc2nnc(CCC(=O)Nc3ccc(C)c(Cl)c3)n2C)c1	.	.	.	.	.	.
CCc1nc2ccccc2c(C(=O)O)c1C	.	.	.	.	.	.
COCCN(C(=O)CNC(=O)c1cccs1)C(C(=O)NC1CCCC1)c1cccs1 (centres undefined)	56	.	.	.	.	.
CC(=O)c1ccc(NC(=O)CSc2nnc(NC(=O)CN3CCOCC3)s2)cc1	.	.	67	.	.	.
O=C(C1Cc2ccccc2CN1S(=O)(=O)c1cccs1)N1CCCCC1 (centres undefined)	.	.	.	.	.	.
CC(=O)NCCc1nc2ccccc2n1Cc1ccccc1	59	.	.	.	.	.
CCN1CCN(C(=O)CN(c2ccccc2C)S(C)(=O)=O)CC1	.	.	.	.	.	.
CC(C)(Oc1ccc(Cl)cc1)C(=O)OCn1nnc2ccccc2c1=O	.	.	51	.	.	.
CN(C)c1ccc(/C=N/Nc2ccc(-n3ccnc3)nn2)cc1	62	.	70	.	.	.
Cn1c(C(=O)Nc2ccc3c(c2)OCO3)cc2sccc21	96	.	.	.	.	.
O=C(Cc1ccccc1)Nc1ccccc1C(=O)O	.	.	.	.	.	.
COc1ccc(S(=O)(=O)n2ccc(C)n2)cc1C	50	.	.	2.4	.	.
Cc1ccc(NC2=NC(c3ccccc3)n3c(nc(C)cc3=O)N2)c(C)c1 (centres undefined)	83	.	.	.	.	.
SMILES	CYP2C19 inh	PostGolgi yeast	CYP2C9 inhib	CYP2C9 activ	CYP2C19 activ	PostGolgi ctrl
O=[N+]([O-])c1cccc(/C=C/c2nc3ccc([N+](=O)[O-])cc3[nH]2)c1	.	.	.	.	.	72.3
COc1ccc(-c2nnc3sc(-c4ccco4)nn23)cc1OC	.	.	.	.	.	.
Cc1ccc2oc(C(=O)NCc3ccc4c(c3)OCO4)c(C)c2c1	.	.	.	.	.	.
COc1cccc(NC(=O)COC(=O)c2cccnc2)c1	67	.	.	.	.	.
Cc1ccc(-c2nsc3c(N4CCN(C(=O)c5ccco5)CC4)ncnc23)cc1	.	/	.	.	.	/
CN(CC(=O)O)Cc1nc2ccccc2[nH]1	.	.	.	.	.	.
CCOC(=O)c1c(C)c(C(=O)NCc2ccc3c(c2)OCO3)c(C)n1C	.	.	59.9	.	.	.
COc1ccc(C(=O)NC2CCCCC2)cc1S(=O)(=O)N1CCCC1	.	.	53	.	.	.
Cc1cc(C)c(S(=O)(=O)/N=C2\C=CC(=O)C(Cl)=C2)c(C)c1	50.9	.	.	.	.	.
COc1ccc(-c2noc(CN(C(=O)C(C)(C)C)C(C)C)n2)cc1	80.9	.	57.4	.	.	.
COc1ccc(C(=O)NC(C)c2nnc(SCc3ccc(Cl)c(Cl)c3)n2C)cc1 (centres undefined)	.	32.9	.	.	.	.
COC(=O)C1=C(C)Nc2ncnn2C1c1ccc(OCc2ccccc2)cc1 (centres undefined)	.	.	.	.	.	.
COc1ccc(NC2=Nc3ccccc3CC2)cc1	.	.	.	.	.	.
Cc1ccccc1NC(=O)C1c2cccc[n+]2CC(=O)N1c1c(C)cccc1C (centres undefined)	.	.	.	.	.	.
CC1CCCCC1n1c(=S)[nH]c2ccccc2c1=O (centres undefined)	72	.	.	.	.	53
CC1(C)CC(NC(=O)C23CCC(C)(C(=O)C2)C3(C)C)CC(C)(C)N1 (centres undefined)	.	.	60	.	.	.
CC1CCCC(C)N1C(=O)CSc1nnc(COc2ccccc2)n1-c1ccccc1 (centres undefined)	65	.	.	.	.	.
c1ccc(C(c2c[nH]c3ccccc23)c2c[nH]c3ccccc23)nc1	54	.	95	.	.	.
CCn1nnnc1SCC(=O)Nc1cc(OC)cc(OC)c1	.	.	.	.	.	.
CCn1c(=O)cc(OCC(=O)NCc2ccco2)c2ccccc21	.	.	.	.	.	.
Cc1ccc(C(=O)CN2/C(=C(\O)c3ccccc3)C(=O)c3ccccc3S2(=O)=O)c(C)c1	.	.	69	.	.	.
Cc1ccc(C(=O)NC=C(Cl)Cl)cc1	.	.	.	.	.	.
O=C(Nc1c(F)c(F)c(F)c(F)c1F)NC1CCCCC1	.	.	.	.	.	.
CC1=Nc2ccccc2/C1=C\c1nc(-c2ccc(F)cc2)oc1O	.	.	.	.	.	.
COc1cccc(OC)c1C(=O)NC(=S)N1CCN(c2ccc(C(F)(F)F)cc2[N+](=O)[O-])CC1	.	.	.	.	.	.
Cc1ccc(S(=O)(=O)NCCOc2nc(N(C)C)nc(N3CCOCC3)n2)cc1	.	.	.	.	.	.
COC(=O)C1(O)CC(CC(C)C)=NN1C(=O)c1ccccc1 (centres undefined)	.	.	.	.	.	.
